Source: PubChem
NS1 inh – blocks influenza NS1 protein function | Potency, µM (highest dose often 46.1 µM), for inactives: at the top dose activity, positive = more growth | actives 0.4% (n = 270,000) | AID 2326; also: potency is read from the fitted curve at half-maximal effect; actives are rising curves; nearly all actives have a fitted effect of over 50% in size
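Read-out: OD600 growth recovery of NS1-expressing budding yeast. Cells grown overnight at 30C in -URA glucose medium, washed, resuspended and diluted 1:100 in 2% galactose assay medium, pH 6.0. Same strain lacking NS1 served as positive control.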
Shiga inhibitor – Shiga toxin inhibition; inhibition, % at 38.7 µM; actives 9.2% (n = 290,000); Vero cells, Shiga toxin protein synthesis inhibition reporter; AID 2315; in the data active = inhibition mostly above about 28%, no sharp cut-off; inactive = mostly below about 43%; also: 0% is about no effect
SARS PLP yeast – blocks SARS-CoV papain-like protease in a yeast assay; S. cerevisiae expressing SARS-CoV PLpro, growth rescue; Potency, µM (doses to about 32.9 µM), without a hit: top-dose activity, positive = growth rescue, hits mostly activators; actives 0.19% (n = 330,000); also: potency is read from the fitted curve at half-maximal effect; 0% is about no effect; nearly all actives have a fitted effect of over 55% in size
Cycloheximide cs – counter-screen for Shiga toxin inhibitors: cycloheximide protein synthesis inhibition; AID 2314; cell reporter, cycloheximide protein synthesis inhibition counterscreen; actives 12% (n = 300,000); max response, %; in the data active = max response mostly above about 13%, no sharp cut-off; inactive = mostly below about 14%; also: read at 38.3 µM for the half of the compounds with a filed dose; 0% is about no effect
An asterisk follows results filed as active. Shown are actives, neighbours in structure and some others; about 12% of the full set was active somewhere. Unless noted, calls follow the shape of the full dose curve.

COc1ccc(COc2ccccc2C(N)=O)cc1F was read as NS1 inh -2.6%, Shiga inhibitor 66.1*, SARS PLP yeast -14.2% and Cycloheximide cs 33.2*.
Screening CN1CC[C@H](CN2c3ccccc3Sc3ccccc32)C1 returned NS1 inh -7.2%.
Screening C/C=C1\C(=O)CC2C3CCC4=CC(=O)CC[C@]4(C)C3CC[C@]12C (stereo not given in full) returned NS1 inh -46.2%, Shiga inhibitor -5.9 and Cycloheximide cs -5.4.
Screening Cc1cccc2cc(/C=C/C(=O)c3ccco3)c(Cl)nc12 returned NS1 inh -46.7%, Shiga inhibitor 15.5, SARS PLP yeast 1.5% and Cycloheximide cs 11.6*.
O=C(O)c1c(Cl)c(Cl)c(Cl)c(Cl)c1C(=O)Nc1ccc2cn[nH]c2c1 was read as NS1 inh -5.5%.
For NS(=O)(=O)c1ccc(NC(=S)NC(=O)/C=C/c2ccco2)cc1 the results were NS1 inh 23.2%, Shiga inhibitor -12.9, SARS PLP yeast -6.7% and Cycloheximide cs 1.2.
CCN1CCN(CC(=O)c2ccc(C)cc2)CC1 was read as NS1 inh -4.8%, Shiga inhibitor -5.5, SARS PLP yeast 0.4% and Cycloheximide cs -2.6.
Screening CC(C)(C)c1ccc(C(=O)N2CCC(C(=O)NC3CCCCCC3)CC2)cc1 returned NS1 inh 11.3%, Shiga inhibitor 77.4, SARS PLP yeast 0.2% and Cycloheximide cs 12.4.
Cc1ccnc(NC(=O)C(Cc2ccccc2)NC(=O)c2ccccc2)c1 (stereo not given) was read as SARS PLP yeast -1.6%.
For CC12CCC=CC1C(c1ccc3ccccc3c1Br)N(Cc1ccccc1)C2=O (stereo not given) the results were Shiga inhibitor -2.9 and Cycloheximide cs 10.0.
`COc1ccc(N(CC(=O)NC2CCCC2)C(=O)Cn2nnc(-c3ccc(OC)c(OC)c3)n2)c(OC)c1` gave NS1 inh 6.5%, Shiga inhibitor -10.5, SARS PLP yeast -1.7% and Cycloheximide cs -2.6.
Screening O=C(c1ccc(F)cc1F)N1CCN(c2n[nH]c(=O)[nH]c2=O)CC1 returned Shiga inhibitor -18.0, SARS PLP yeast 5.3% and Cycloheximide cs -1.6.
For O=C(Nc1ccc2[nH]ncc2c1)c1ccccc1Br the results were NS1 inh -9.4%, Shiga inhibitor 21.6, SARS PLP yeast 2.3% and Cycloheximide cs 17.8*.
Screening CCC(Sc1nc2cc(OC)c(OC)cc2c(=O)n1CCc1ccc(OC)c(OC)c1)C(=O)NCCOC (stereo not given) returned Shiga inhibitor -4.8, SARS PLP yeast -4.6% and Cycloheximide cs 12.9.
`O=C(Nc1ccccc1)Nc1cccc2cccnc12` gave NS1 inh -136.7%, Shiga inhibitor 122.0*, SARS PLP yeast -28.0% and Cycloheximide cs 35.8*.
`CCOc1ccc(C(=O)N/N=C/c2ccccc2[N+](=O)[O-])cc1` gave NS1 inh -12.9%, Shiga inhibitor 102.1*, SARS PLP yeast 5.4% and Cycloheximide cs 73.0*.
For CC(=O)Nc1ccc(S(=O)(=O)N2CCN(c3cnn(C)c(=O)c3Cl)CC2)cc1 the results were NS1 inh -40.1%, Shiga inhibitor -12.8, SARS PLP yeast 0.7% and Cycloheximide cs -0.8.
O=C(Nc1ccc2c(c1)OCCO2)c1ccc(CN2CCOCC2)cc1 was read as NS1 inh -4.8%, Shiga inhibitor 72.7*, SARS PLP yeast 2.9% and Cycloheximide cs 49.6*.
`O=C(Nc1cccc2cccnc12)c1ccc(Br)cc1` gave Shiga inhibitor 43.8 and Cycloheximide cs 31.2*.
`Cc1ccc(N2C(=O)NC(=O)/C(=C\C=C\c3ccco3)C2=O)cc1` gave NS1 inh 9.8%, Shiga inhibitor 56.3*, SARS PLP yeast -4.3% and Cycloheximide cs 61.0*.
`Cc1n[nH]c(C)c1Cc1c(F)cccc1Cl` gave NS1 inh -2.1%, Shiga inhibitor 9.7, SARS PLP yeast 17.6% and Cycloheximide cs 8.1.
Cc1csc(SCC(=O)NC(C)C2CC3CCC2C3)n1 (stereo not given) was read as SARS PLP yeast -2.1%.
Screening Cc1cc(NC(=O)c2cccc(C(=O)Nc3cc(C)on3)n2)no1 returned NS1 inh -1.3%, Shiga inhibitor 11.7, SARS PLP yeast 3.7% and Cycloheximide cs -6.1.
For COc1ccccc1-c1nnc(SCc2nc3ccccc3s2)n1C the results were NS1 inh 3.3%, Shiga inhibitor 25.6, SARS PLP yeast -7.3% and Cycloheximide cs 16.5.
For COc1ccccc1C(=O)CSc1ccccn1 the results were NS1 inh -6.3%, Shiga inhibitor 94.3*, SARS PLP yeast -0.2% and Cycloheximide cs 27.1*.
CC(=O)C1=C(O)C(=O)N(c2ccc(C)cc2)C1c1ccccn1 (stereo not given) was read as NS1 inh 9.3%, Shiga inhibitor 37.0*, SARS PLP yeast 7.0% and Cycloheximide cs 22.0*.
`CCOC(=O)C1(Cc2cccc(Cl)c2)CCCN(C(=O)CCNC(C)=O)C1` (stereo not given) gave NS1 inh 2.0%, Shiga inhibitor 7.7, SARS PLP yeast 0.0% and Cycloheximide cs 1.2.
O=C(c1ccc2c3n(nc2c1)-c1ccccc1CO3)N1CCCCC1 was read as NS1 inh -12.2%, Shiga inhibitor 80.0*, SARS PLP yeast -15.9% and Cycloheximide cs 28.9*.
`Nc1ccc(/C=C/C(=O)c2ccco2)cc1` gave NS1 inh -4.6%, Shiga inhibitor active, SARS PLP yeast -25.8% and Cycloheximide cs 68.7*.
Screening O=C(/C=C/c1ccc(-c2ccccc2[N+](=O)[O-])o1)c1ccc(Br)cc1 returned NS1 inh -6.7%, Shiga inhibitor 12.2, SARS PLP yeast 11.5% and Cycloheximide cs 11.2.
O=C(Nc1cccc(Cl)c1)Nc1cc(S(=O)(=O)N2CCCCC2)ccc1Cl was read as NS1 inh 21.6%, Shiga inhibitor -11.7, SARS PLP yeast -10.9% and Cycloheximide cs 7.4.
Screening NNc1nc(Nc2ccccc2)nc(N2CCCCC2)n1 returned NS1 inh 29.4%, Shiga inhibitor -6.7, SARS PLP yeast -3.1% and Cycloheximide cs 10.0.
COc1ccc(N2CC(C(=O)N3CCCC(C)C3)CC2=O)cc1 (stereo not given) was read as NS1 inh 2.5%, Shiga inhibitor -4.9, SARS PLP yeast 11.7% and Cycloheximide cs -1.8.
For O=C(CNC(=O)c1sc2ccccc2c1Cl)NC1CC1 the results were NS1 inh -3.1%, Shiga inhibitor 31.5, SARS PLP yeast 0.3% and Cycloheximide cs 13.3*.
Screening O=C(/C=C/c1ccc([N+](=O)[O-])cc1)NC1CC2CCC1C2 (stereo not given) returned Shiga inhibitor 48.8*, SARS PLP yeast -8.8% and Cycloheximide cs 43.2*.
